Results reported in ChEMBL document CHEMBL3988442, “University of Dundee, Small-Polar-MMV Screening Library” (2021).
For some of these results: Potency and affinity values are given separately.

Experiments:
Parameters in all cases: scale not given: direction of the effect not stated beside the values
[1] = molecular target: Protein translocase subunit SecA (Escherichia coli (strain K12)) (UniProt P10408); assay: Assay to Identify E. coli SecA ATPase Inhibitors; type: functional; details: 30 µM
[2] = molecular target: T1, Ubiquitin-activating enzyme e1, putative (Leishmania donovani (strain BPK282A1)) (UniProt E9BSI1); assay: Leishmania donovani Ubiquitin Activating Enzyme (LdE1); type: functional; details: 30 µM
T1 sequence (whole entry): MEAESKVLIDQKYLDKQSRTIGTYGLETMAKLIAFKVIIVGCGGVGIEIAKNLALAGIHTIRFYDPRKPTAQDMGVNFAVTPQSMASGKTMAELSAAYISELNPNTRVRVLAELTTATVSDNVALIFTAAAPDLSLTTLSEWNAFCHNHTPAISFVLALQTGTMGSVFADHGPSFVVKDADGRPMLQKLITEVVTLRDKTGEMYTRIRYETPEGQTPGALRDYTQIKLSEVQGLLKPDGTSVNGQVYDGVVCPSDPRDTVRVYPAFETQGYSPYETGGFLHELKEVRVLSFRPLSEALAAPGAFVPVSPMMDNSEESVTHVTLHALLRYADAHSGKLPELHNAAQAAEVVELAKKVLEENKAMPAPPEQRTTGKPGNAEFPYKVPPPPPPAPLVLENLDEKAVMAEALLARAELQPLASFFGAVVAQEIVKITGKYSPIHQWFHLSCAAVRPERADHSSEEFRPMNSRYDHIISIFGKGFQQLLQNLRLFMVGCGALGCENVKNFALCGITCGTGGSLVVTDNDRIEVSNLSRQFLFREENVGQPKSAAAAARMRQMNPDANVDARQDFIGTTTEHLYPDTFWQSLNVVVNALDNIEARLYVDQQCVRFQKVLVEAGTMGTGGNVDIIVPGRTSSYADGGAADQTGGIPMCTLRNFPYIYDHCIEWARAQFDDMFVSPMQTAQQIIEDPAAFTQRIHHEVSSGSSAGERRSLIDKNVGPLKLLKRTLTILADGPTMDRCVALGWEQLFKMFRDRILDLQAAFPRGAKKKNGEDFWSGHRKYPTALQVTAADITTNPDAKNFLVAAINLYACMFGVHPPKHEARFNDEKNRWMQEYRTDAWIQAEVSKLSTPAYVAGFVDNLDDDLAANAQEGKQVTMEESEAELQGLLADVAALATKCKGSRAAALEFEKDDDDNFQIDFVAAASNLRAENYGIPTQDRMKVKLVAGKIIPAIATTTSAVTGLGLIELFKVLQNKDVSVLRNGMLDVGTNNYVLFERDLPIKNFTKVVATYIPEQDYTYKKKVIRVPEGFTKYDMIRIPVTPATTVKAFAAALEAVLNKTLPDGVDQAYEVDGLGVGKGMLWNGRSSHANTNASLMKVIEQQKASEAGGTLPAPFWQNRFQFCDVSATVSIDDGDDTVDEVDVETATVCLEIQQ

[3] = molecular target: AMP-activated protein kinase, AMPK (Homo sapiens) (UniProt P54646+O43741+P54619+Q9UGJ0+Q9Y478+Q13131+Q9UGI9); assay: AMP-dependent Kinase enzyme assay. An in vitro enzyme assay that detects ADP turnover that is directly proportional to AMPK activity. This uses naive AMPK that is activated during the assay with MK-8722; type: functional; details: 30 µM
[4] = molecular target: Sialic acid-binding Ig-like lectin 9 (Homo sapiens) (UniProt Q9Y336); assay: Hs-Siglec9 ALPHAscreen SOP 20170721; details: 10 µM
Trypanosoma cruzi = assay: Trypanosoma cruzi phosphomannomutase and mannose-1-phosphate guanylyltransferase assay; type: functional; details: 10 µM
[5] = molecular target: T2, Arginase-2, mitochondrial (Homo sapiens) (UniProt P78540); assay: in vitro enzyme assay to detect the production of urea directly proportional to the activity of Arginase II; type: functional; details: 33.3 µM; further: in the data most compounds retested in dose-response had high values
T2 sequence (whole entry): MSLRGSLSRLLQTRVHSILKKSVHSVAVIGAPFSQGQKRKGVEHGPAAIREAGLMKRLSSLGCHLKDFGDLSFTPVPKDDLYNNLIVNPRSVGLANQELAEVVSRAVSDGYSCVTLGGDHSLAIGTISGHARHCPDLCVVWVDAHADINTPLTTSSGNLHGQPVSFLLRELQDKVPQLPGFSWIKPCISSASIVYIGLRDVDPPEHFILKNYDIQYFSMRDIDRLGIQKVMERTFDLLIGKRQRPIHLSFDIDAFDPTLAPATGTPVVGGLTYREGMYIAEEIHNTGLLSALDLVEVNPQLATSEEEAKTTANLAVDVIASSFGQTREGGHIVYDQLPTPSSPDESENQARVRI

[6] = molecular target: T3, Proteasome subunit beta (Trypanosoma cruzi) (UniProt O96673); assay: Trypanosoma cruzi proteasome chymotrypsin-like activity (TcProtChymo) assay.; further: in the data most compounds retested in dose-response had high values; type: functional; details: 9.37 µM
T3 sequence (whole entry): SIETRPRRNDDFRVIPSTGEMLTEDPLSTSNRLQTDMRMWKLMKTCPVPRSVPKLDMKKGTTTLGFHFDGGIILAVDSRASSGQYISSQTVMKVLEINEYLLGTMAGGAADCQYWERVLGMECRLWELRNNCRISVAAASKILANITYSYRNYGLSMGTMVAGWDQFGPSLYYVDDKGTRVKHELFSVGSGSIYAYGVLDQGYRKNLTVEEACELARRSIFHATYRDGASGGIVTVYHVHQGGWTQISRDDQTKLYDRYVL

Homo sapiens = species: Homo sapiens; assay: To identify inhibition of the IFN signalling (Jak-Stat) pathway via expression of an eGFP reporter gene under the control of an IFN-stimulated response element (ISRE) containing MxA promoter.; type: functional; details: 30 µM
[7] = molecular target: T4, Tyrosyl-tRNA synthetase, putative (Trypanosoma cruzi (strain CL Brener)) (UniProt Q4DSP6); assay: Trypanosoma cruzi tyrosyl tRNA synthetase (TcYRS) _High Tyrosine SOP; type: functional; details: 30 µM; further: in the data most compounds retested in dose-response had high values
T4 sequence (whole entry): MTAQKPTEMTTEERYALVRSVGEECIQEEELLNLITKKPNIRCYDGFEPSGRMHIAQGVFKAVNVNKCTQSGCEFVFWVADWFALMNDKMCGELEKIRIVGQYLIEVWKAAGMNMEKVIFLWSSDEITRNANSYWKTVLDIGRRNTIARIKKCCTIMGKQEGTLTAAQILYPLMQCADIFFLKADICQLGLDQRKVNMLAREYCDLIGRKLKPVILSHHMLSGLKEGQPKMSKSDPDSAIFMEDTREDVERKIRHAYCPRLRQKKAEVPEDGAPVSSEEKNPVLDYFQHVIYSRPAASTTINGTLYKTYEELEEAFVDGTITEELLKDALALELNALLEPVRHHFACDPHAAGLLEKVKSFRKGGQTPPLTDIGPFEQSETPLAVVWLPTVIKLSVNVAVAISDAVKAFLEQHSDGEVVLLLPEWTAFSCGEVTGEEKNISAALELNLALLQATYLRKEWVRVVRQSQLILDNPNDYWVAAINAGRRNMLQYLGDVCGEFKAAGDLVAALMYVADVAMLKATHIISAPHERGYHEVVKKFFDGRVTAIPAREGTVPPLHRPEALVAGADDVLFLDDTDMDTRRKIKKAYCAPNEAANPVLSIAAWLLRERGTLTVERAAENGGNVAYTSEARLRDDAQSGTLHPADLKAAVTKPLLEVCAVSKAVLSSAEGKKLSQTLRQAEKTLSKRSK

[8] = molecular target: T4, Tyrosyl-tRNA synthetase, putative (Trypanosoma cruzi (strain CL Brener)); assay: Trypanosoma cruzi tyrosyl tRNA synthetase (TcYRS) SOP; type: functional; details: 30 µM
[9] = molecular target: Chromo domain-containing protein 1 (Saccharomyces cerevisiae (strain ATCC 204508 / S288c) (Baker's yeast)) (UniProt P32657); assay: ScCHD-1 Enzyme Inhibition Assay; type: functional; details: 30 µM; further: in the data most compounds retested in dose-response had high values
Chain of Chromo domain-containing protein 1 (Saccharomyces cerevisiae (strain ATCC 204508 / S288c) (Baker's yeast)) (P32657 whole entry, the tested form may be a part): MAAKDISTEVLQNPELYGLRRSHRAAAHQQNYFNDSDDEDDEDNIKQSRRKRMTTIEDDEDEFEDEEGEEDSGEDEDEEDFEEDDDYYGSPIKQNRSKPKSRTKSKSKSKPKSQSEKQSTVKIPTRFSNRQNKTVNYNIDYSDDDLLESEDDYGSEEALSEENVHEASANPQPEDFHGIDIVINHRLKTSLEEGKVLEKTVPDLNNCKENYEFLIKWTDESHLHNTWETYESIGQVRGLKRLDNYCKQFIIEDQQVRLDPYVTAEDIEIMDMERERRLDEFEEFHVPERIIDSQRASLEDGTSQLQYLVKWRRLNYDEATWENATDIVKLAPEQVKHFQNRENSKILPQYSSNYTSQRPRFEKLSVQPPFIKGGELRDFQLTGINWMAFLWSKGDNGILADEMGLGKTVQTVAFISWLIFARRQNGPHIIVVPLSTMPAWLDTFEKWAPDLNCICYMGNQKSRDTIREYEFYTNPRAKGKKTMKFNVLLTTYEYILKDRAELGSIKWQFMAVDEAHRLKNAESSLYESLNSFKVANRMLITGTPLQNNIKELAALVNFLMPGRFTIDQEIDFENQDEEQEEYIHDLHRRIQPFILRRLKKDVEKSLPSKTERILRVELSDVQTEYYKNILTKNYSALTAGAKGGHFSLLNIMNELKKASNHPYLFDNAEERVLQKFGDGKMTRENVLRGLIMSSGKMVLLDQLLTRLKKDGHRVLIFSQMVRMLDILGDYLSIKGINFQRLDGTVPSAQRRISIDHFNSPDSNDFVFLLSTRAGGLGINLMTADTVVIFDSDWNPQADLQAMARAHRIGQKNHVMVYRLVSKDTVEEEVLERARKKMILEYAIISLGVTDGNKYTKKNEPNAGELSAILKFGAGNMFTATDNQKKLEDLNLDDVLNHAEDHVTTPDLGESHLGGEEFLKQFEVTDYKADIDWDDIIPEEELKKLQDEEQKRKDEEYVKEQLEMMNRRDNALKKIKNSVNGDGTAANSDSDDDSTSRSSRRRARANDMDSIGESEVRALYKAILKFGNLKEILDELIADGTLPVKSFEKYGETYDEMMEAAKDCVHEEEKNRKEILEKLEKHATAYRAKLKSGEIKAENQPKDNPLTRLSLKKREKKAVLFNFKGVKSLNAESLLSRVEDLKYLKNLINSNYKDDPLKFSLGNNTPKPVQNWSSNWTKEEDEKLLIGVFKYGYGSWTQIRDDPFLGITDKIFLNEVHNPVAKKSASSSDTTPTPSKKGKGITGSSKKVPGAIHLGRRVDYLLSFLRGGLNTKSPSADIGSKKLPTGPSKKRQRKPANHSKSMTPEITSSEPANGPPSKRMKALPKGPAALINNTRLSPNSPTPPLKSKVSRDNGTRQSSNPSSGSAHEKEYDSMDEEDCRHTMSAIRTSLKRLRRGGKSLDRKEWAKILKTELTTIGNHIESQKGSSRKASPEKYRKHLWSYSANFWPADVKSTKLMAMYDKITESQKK

Chain of Sialic acid-binding Ig-like lectin 9 (Homo sapiens) (Q9Y336 whole entry): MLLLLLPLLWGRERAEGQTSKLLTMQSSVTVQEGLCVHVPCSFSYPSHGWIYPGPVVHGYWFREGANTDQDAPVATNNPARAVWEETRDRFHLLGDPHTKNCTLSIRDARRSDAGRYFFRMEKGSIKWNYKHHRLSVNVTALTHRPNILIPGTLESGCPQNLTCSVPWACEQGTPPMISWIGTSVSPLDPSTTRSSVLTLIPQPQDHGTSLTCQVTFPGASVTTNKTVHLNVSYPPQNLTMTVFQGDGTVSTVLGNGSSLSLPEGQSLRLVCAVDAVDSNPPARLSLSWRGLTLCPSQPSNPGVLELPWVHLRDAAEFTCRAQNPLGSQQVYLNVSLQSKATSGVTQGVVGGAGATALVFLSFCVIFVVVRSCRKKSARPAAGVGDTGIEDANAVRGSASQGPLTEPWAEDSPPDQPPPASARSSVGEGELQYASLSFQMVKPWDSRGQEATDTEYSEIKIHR
Chain of Protein translocase subunit SecA (Escherichia coli (strain K12)) (P10408 whole entry): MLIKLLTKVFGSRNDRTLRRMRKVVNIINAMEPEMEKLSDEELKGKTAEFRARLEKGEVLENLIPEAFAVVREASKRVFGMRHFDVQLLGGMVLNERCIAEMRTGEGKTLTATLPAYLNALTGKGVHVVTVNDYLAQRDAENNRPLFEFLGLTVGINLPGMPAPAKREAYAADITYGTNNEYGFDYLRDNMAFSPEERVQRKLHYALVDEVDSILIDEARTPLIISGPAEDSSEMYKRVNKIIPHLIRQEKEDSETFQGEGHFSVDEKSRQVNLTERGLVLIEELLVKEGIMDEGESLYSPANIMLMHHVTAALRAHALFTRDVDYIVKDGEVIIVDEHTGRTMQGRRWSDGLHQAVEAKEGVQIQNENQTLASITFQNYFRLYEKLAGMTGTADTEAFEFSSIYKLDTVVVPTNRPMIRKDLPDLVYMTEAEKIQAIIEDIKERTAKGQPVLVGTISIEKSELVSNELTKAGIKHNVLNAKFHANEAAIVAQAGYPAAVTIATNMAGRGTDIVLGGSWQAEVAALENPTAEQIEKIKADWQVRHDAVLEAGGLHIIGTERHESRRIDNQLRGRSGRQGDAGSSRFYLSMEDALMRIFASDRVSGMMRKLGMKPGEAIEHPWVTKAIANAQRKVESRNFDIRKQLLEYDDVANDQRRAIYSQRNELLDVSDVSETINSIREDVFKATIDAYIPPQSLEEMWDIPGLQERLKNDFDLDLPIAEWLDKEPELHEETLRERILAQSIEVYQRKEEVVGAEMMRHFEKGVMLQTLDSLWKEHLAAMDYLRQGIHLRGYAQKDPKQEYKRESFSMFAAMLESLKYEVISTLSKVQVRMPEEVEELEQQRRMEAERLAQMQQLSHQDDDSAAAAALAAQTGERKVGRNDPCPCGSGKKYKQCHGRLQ

SMILES | Percent Effect [1] [%] | Percent Effect [2] [%] | Percent Effect [3] [%] | Percent Effect [4] [%] | Percent Effect (Trypanosoma cruzi) [%] | Percent Effect [5] [%] | Percent Effect [6] [%] | Percent Effect (Homo sapiens) [%] | Percent Effect [7] [%] | Percent Effect [8] [%] | Percent Effect [9] [%]
O=C(Cn1nc(-c2cccs2)ccc1=O)N1CCCCCC1 | -3.74 | -1.33 | 5.86 | 8.95 | 1.77 | -10.4 | 7.21 | 9 | 1.06 | 7.69 | -3.49
CCCn1[nH]cc/c1=N\C(=O)CN1CCn2c(nnc2C2CC2)C1 | -2.72 | 21.1 | -11.3 | -5.47 | -4.13 | 3.83 | 16.5 | 22.7 | 5.39 | 9.76 | -10.1
CC(NC(N)=O)C(=O)N1CCCN(Cc2nccn2C(C)C)CC1 (configuration not stated) | -1.61 | 1.27 | 7.49 | 0.743 | -1.13 | -4.09 | 2.74 | -2.71 | 0 | 2.53 | -3.12
Cn1cc(CN2C[C@@H]3COC[C@@H](C(=O)N4CCCCO4)[C@@H]3C2)cn1 | -2.29 | 2.67 | 9.23 | 1.72 | 0.787 | 3.03 | 8.19 | 3.52 | 7.45 | 8.97 | 1.85
c1cncc(OCc2nnn3c2CN(Cc2ccsc2)CCC3)c1 | -3.57 | 2.67 | -0.385 | 1.61 | 7.72 | -48.2 | 6.84 | 1.38 | -3.12 | -5 | -5.39
COCCN(Cc1ccoc1)C(=O)c1c(F)cccc1Cl | -4.43 | 5.2 | 10.7 | 9.59 | -5.62 | 5.81 | 2.44 | -5.55 | 3.17 | 11.5 | -5.12
Cc1nc(NCc2ccc(C)o2)cc(C(=O)N2CCOCC2)n1 | -5.2 | 15.6 | -13.8 | 14.3 | 9.14 | -55.2 | 10.5 | 4.67 | 4.3 | 8.64 | -6.33
O=C(Cc1ccsc1)N1CCCC(c2n[nH]c3nccnc23)C1 (configuration not stated) | -5.56 | 14.9 | 11.9 | -1.03 | 4.94 | -1.16 | 15.9 | 17.3 | 2.15 | 9.09 | -4.76
O=C(c1cccc2c1OCO2)N1CCCC1Cn1cccn1 (configuration not stated) | -4.17 | -2.6 | 1.97 | 4.11 | -1.47 | -1.9 | 6.55 | 14.8 | 3.81 | 9.41 | -8.43
CC(C)CC(=O)N1CC[C@@H]2[C@H](CC1)N(S(C)(=O)=O)CCS2(=O)=O | -4.61 | 18.9 | -5.46 | -1.46 | 5.66 | 25.8 | 14.1 | 6.42 | 5.94 | 13.4 | -6.08
Cc1cccc(C)c1OCCNC(=O)NC(C)c1nncn1C (configuration not stated) | -5.7 | 15.6 | -1.02 | -14.1 | 5 | -2.32 | 25.8 | 18.1 | 8.57 | 23.5 | -21.4
O=C(NCc1ccc(-n2cncn2)nc1)c1ccc2c(c1)CCO2 | -5.02 | 8.11 | -9.05 | 1.05 | 1.79 | -2.4 | -3.96 | 14.7 | 7.39 | 13.6 | -6.1
O=C(CCNS(=O)(=O)c1ccc2c(c1)CCCC2)NCc1ccoc1 | -5 | 5.33 | 8.4 | 5.02 | -2.43 | -2.08 | 8.37 | 14.2 | 4.92 | 11.1 | -6.46
CCc1nc(CN2CCCN(C(=O)C(C)n3ccnc3)CC2)cs1 (configuration not stated) | -2.92 | 5.2 | 3.99 | 3.63 | 3.75 | -5.69 | 21.1 | -7.97 | 5.83 | 9.76 | -4.4
Cn1ncc2c1CCCC2NCc1cnc(-c2ccccc2)nc1 (configuration not stated) | -8.3 | 13.5 | -13.8 | 24.2 | 4.62 | -7.21 | 1.44 | 22.4 | 2.46 | 18.5 | -12.3
CCc1n[nH]c(C2CN(C(=O)c3cnns3)CCO2)n1 (configuration not stated) | -3.59 | 0 | 2.14 | -2.18 | -4.63 | -19 | 2.7 | 15.6 | 1.48 | -3.8 | -1.39
CCOc1ccccc1Nc1nc2c(C)nn(C)c2c(=O)n1C | -4.55 | 20.8 | 1.12 | 10.9 | 3.64 | 6.9 | 10.7 | -5.39 | 8.6 | 18.5 | -6.44
